Reference: PubChem BioAssay AID720490 (Broad Institute, 2013)
Potency and affinity values are given separately.

Assay: reduction of Shn3 3'UTR firefly luciferase signal, dose response, Schnurri-3 inhibitor project, cell-based, Clone20 osteoblasts, cherry-pick, set 2 (AID 720490)
Details: Clone20 osteoblast Shn3 3'UTR firefly luciferase, 24 h; series mostly up to 35 µM; activity change, negative = inhibition: at the top concentration;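 active means compound whose fitted half-maximal concentration for signal loss stays within twice its top tested dose in every run; inconclusive means runs not all active and not all inactive; inactive means every run inactive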

Activity change, negative = inhibition, inactive:
CCOC(=O)c1cn(CC(=O)Nc2cccc(Cl)c2C)nn1 3.38%
CCOC(=O)Cn1c(S(=O)(=O)Cc2ccccc2Cl)nc(-c2ccccc2)c1-c1ccccc1 -13.2%
CCN(CC)Cc1c(O)ccc2c1O/C(=C\C=C\c1ccccc1)C2=O 0.079%
O=C1S/C(=C\c2ccc(N3CCOCC3)o2)C(=O)N1Cc1c(F)cccc1Cl -0.988%
